HSF1 inhib: HSF1 inhibition | NIH3T3-HGL HSE-luciferase, MG132-induced, luminescence 8 h; hits give low values | activity change, negative = inhibition, % at 7.5 µM (by protocol) | 300,000 tested, 0.77% active | AID 2098;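 active means more than half of replicate wells show activity change below -50%, luminescence cut by over half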;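 further: luciferase reports HSF-1 transcriptional activity via heat shock element; 0% = median of DMSO wells and -100% = zero luminescence signal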
HSF-1 act: increases HSF-1 driven luciferase reporter signal | activation, % at 9 µM | 300,000 tested, 1.7% active | NIH3T3-HGL HSF-1 luciferase reporter, MG132, 8 h; 100% = twice DMSO control signal;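 active means mean replicate activation of at least 50% with a set share of replicates each reaching 50%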;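 further: 0% = median of the neutral control wells and 100% = twice that signal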
AHR act: human AHR activation; 320,000 tested, 2.5% active; activation, % at 5 µM; AHR-responsive luciferase reporter cells, luminescence; in the data active means activation above about 47%;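 further: 0% = vehicle wells and 100% = reference agonist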
Target sequence (P35869 whole entry, looked up): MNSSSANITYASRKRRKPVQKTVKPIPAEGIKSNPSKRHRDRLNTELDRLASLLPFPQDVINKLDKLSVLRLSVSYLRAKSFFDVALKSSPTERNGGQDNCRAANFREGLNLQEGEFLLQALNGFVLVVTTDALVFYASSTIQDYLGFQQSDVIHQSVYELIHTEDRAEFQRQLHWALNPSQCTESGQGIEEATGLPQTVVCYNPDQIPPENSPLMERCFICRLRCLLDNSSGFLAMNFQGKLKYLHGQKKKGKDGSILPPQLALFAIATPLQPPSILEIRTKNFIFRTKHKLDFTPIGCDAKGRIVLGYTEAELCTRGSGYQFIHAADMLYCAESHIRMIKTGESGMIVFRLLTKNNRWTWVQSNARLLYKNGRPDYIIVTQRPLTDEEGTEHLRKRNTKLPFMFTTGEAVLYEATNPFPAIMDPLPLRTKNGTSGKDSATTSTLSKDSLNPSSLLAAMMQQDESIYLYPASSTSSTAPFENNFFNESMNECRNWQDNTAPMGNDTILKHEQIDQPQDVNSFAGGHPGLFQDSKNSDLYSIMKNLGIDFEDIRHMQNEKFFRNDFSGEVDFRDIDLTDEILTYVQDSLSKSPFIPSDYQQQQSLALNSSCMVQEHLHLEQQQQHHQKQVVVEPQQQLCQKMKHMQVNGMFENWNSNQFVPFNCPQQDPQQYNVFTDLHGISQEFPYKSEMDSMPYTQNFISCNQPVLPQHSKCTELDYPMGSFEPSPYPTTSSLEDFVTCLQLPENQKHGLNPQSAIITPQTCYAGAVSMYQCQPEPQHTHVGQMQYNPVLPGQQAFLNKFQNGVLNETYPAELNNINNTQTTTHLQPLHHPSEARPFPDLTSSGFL
FXN GAA850 act: activators of GAA850 frataxin (FXN) promoter. 360,000 tested, 0.56% active. activation, % at 6 µM. AID 540364. HEK293 lucGAA850 FXN promoter luciferase reporter, 24 h; percent of 10 µM SAHA response;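 active means activation above the average of all compounds screened plus 3 SD, cutoff fixed separately per campaign, cut at about 7.5% in these data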;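 further: 0% = DMSO wells and 100% = 10 µM SAHA wells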
DAX1 inh: NR0B1 (DAX1) inhibition. P51843. HEK293 Gal4-DAX1 luciferase reporter, luminescence. inhibition, % at 6.75 µM. 340,000 tested, 0.99% active. AID 504766;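 active means inhibition above the mean over all tested compounds plus 3 SD, cut at about 4.2% in these data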;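 further: 0% = DAX1-transfected cells with DMSO and 100% = empty-vector control cells with DMSO; inhibition shows as a rise in luminescence from relieved DAX1 repression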
Numbers without * were called inactive. Rows were chosen to be rich in hits. Some 5.4% of all compounds tested hit in one or more screens of this group.

What do the screens show for `CCn1c2ccccc2c2cc(NC(=O)CSc3nnc(-c4cccc(F)c4)o3)ccc21`?
HSF1 inhib: 15; HSF-1 act: 22; AHR act: 59*; FXN GAA850 act: -2; DAX1 inh: 0

What do the screens show for `O=C(Nc1nc2ccccc2[nH]1)c1ccc(OC(F)F)cc1`?
HSF1 inhib: 39; HSF-1 act: 68*; AHR act: -3; FXN GAA850 act: -1; DAX1 inh: -2

What do the screens show for `COC(=O)C1CCN(c2cnccn2)CC1`?
HSF1 inhib: -7; HSF-1 act: 6; AHR act: 1; FXN GAA850 act: -1; DAX1 inh: 0

Results for N#Cc1cc2c(nc1SCC(=O)N1CCOCC1)CCCCC2 ?
HSF1 inhib: -67*; HSF-1 act: -75; AHR act: -3; FXN GAA850 act: -11; DAX1 inh: 2

What do the screens show for `CC(=O)n1nc(-c2ccccc2)cc1-c1ccccc1`?
HSF1 inhib: 25; HSF-1 act: 29; AHR act: 58*; FXN GAA850 act: 6; DAX1 inh: 4.6*

Results for Cc1cccc(C)c1OCC(=O)NCc1nnc(SCC(=O)NC2CCCCC2C)n1C (stereo not given) ?
HSF1 inhib: 37; HSF-1 act: 94*; AHR act: -3; FXN GAA850 act: 0; DAX1 inh: 1

Results for Oc1[nH]c2ccccc2c1N=Nc1cccc(Cl)c1 ?
HSF1 inhib: 37; HSF-1 act: 69*; AHR act: 41; FXN GAA850 act: 7; DAX1 inh: 1

Results for Cc1cccc(/C=C(\c2nc3ccccc3[nH]2)S(=O)(=O)c2ccccc2)c1 ?
HSF1 inhib: 241; HSF-1 act: 344*; FXN GAA850 act: -7; DAX1 inh: -5

Results for COc1ccc(CCNC(=O)CCc2ccccc2)cc1OC ?
HSF1 inhib: 1; HSF-1 act: -4; AHR act: -1; FXN GAA850 act: 2

What do the screens show for `CCCN(CC1CC1)c1nc(N)c(C#N)c(CC#N)c1C#N`?
HSF1 inhib: 83; HSF-1 act: 72*; AHR act: 11; FXN GAA850 act: 6; DAX1 inh: -2

Results for N#CCCN(Cc1cccnc1)C(=S)NC(=O)c1ccccc1 ?
AHR act: -1; FXN GAA850 act: 0; DAX1 inh: 4.6*

How did O=C1NC(c2ccccn2)Nc2sc3c(c21)CCC3 (stereo not given) do in these assays?
HSF1 inhib: 2; HSF-1 act: 28; AHR act: 19; FXN GAA850 act: 4; DAX1 inh: 2

Results for Cc1ccc(N=Nc2c(N)n[nH]c2N)cc1 ?
HSF1 inhib: -9; HSF-1 act: -4; AHR act: 6; FXN GAA850 act: 0; DAX1 inh: 0

How did COc1cc2cc(CN(CCc3ccccc3C)C(=S)NCCCN(C)C)c(=O)[nH]c2cc1OC do in these assays?
HSF1 inhib: 3; HSF-1 act: 5; AHR act: 2; FXN GAA850 act: -3; DAX1 inh: 0

How did COc1cccc(C(=O)NNC(=O)c2sccc2-n2cccc2)c1 do in these assays?
HSF1 inhib: -4; HSF-1 act: -3; AHR act: 69*; FXN GAA850 act: 0; DAX1 inh: 1

How did Cc1sc2c(c1C)C(=O)NC(c1cccc(O)c1)N2 (stereo not given) do in these assays?
HSF1 inhib: 10; HSF-1 act: 26; AHR act: 55*

Results for O=C(Nc1ccccc1Cl)c1ccccc1Oc1ccc(C(F)(F)F)cc1[N+](=O)[O-] ?
HSF1 inhib: 7; HSF-1 act: 12; AHR act: 75*; FXN GAA850 act: -1; DAX1 inh: -1

Results for CCC(c1nnnn1CCc1ccccc1)N(Cc1ccco1)Cc1cc2cccc(C)c2[nH]c1=O (stereo not given) ?
HSF1 inhib: 68; HSF-1 act: 90*; AHR act: 20; FXN GAA850 act: -2; DAX1 inh: 0

Results for COc1ccc(Cl)cc1NS(=O)(=O)c1cccc(C(=O)NCC2(N(C)C)CCCCC2)c1 ?
HSF1 inhib: 0; HSF-1 act: 7; FXN GAA850 act: -1; DAX1 inh: 0

How did Cn1c(COc2ccc(Cl)cc2)nnc1SCC(=O)NC1CC1 do in these assays?
AHR act: 6; FXN GAA850 act: 1; DAX1 inh: 0

Results for CCN(CC)c1nc(N)c(C#N)c(CC#N)c1C#N ?
HSF1 inhib: 5; HSF-1 act: 11; AHR act: 18; FXN GAA850 act: 5; DAX1 inh: 0

What do the screens show for `COc1ccc(-n2ncc3c(NCc4cccs4)ncnc32)cc1`?
HSF1 inhib: 23; HSF-1 act: 47; AHR act: 3; FXN GAA850 act: 1; DAX1 inh: 2

Results for Oc1ccc(N=Nc2c(O)ccc3ccccc23)cc1 ?
HSF1 inhib: 33; HSF-1 act: 17; AHR act: 79*; FXN GAA850 act: -2; DAX1 inh: -1

What do the screens show for `Cc1ccc(NC(=O)CN(C)C(=O)/C=C/c2ccc3c(c2)OCO3)cc1`?
AHR act: 2; FXN GAA850 act: 0; DAX1 inh: 1

What do the screens show for `COc1ccc(C(=O)Nc2nnc(Cc3ccccc3)s2)c(OC)c1`?
HSF1 inhib: -6; HSF-1 act: 19; AHR act: 6; FXN GAA850 act: 3; DAX1 inh: 0

Results for O=C(CSc1nc2c(sc3ccccc32)c(=O)n1-c1ccccc1)NCc1ccco1 ?
HSF1 inhib: 5; HSF-1 act: 17; AHR act: 113*; FXN GAA850 act: -3; DAX1 inh: 0

Results for COc1ccccc1N1CC(C)C(=O)NC1=S (stereo not given) ?
HSF1 inhib: -56*; HSF-1 act: -68; AHR act: -2; FXN GAA850 act: 2; DAX1 inh: 1

Results for COCC1CCCCN1C(=O)c1cccc(OC2CCN(S(C)(=O)=O)CC2)c1 (stereo not given) ?
HSF1 inhib: 1; HSF-1 act: 13; AHR act: -3; FXN GAA850 act: 2; DAX1 inh: 0

Results for O=C1CC(c2ccco2)CC(O)=C1C=Nc1cc(Cl)ccc1O (stereo not given) ?
HSF1 inhib: 45; HSF-1 act: 69*; AHR act: 10; FXN GAA850 act: -2; DAX1 inh: 1

What do the screens show for `Cc1c(C(=O)Nc2ccccc2)sc2ncn(CC(=O)N3CCCCC3)c(=O)c12`?
HSF1 inhib: -4; HSF-1 act: -7; AHR act: 19; FXN GAA850 act: 1; DAX1 inh: 2

How did CC(CN1C(C)CCCC1C)OC(=O)c1ccccc1F (stereo not given) do in these assays?
HSF1 inhib: 1; HSF-1 act: -6; AHR act: 0; FXN GAA850 act: 1; DAX1 inh: 0

Results for O=C(COC(=O)C1(c2ccccc2F)CCCC1)N1CCNC1=O ?
FXN GAA850 act: 0; DAX1 inh: 2

Bioassay records deposited in PubChem by several laboratories.
